Out of some 360,000 compounds screened, about 17,000 (4.7%) were called active. About 5% were inconclusive and are not listed. The sample holds actives, similar compounds and a random draw of the others, so the mix is not that of the screen. Unmarked numbers belong to inactive results. Cut-off read from the data, not from the text of the source: active = activity change below about -50%; inconclusive = mostly about -30% to -49%; inactive = weaker than that.
Test: qHTS for Inhibitors of Inflammasome Signaling: IL-1-beta AlphaLISA Primary Screen
Details: THP-1 LPS/ATP IL-1B secretion, 16 h, at 57.5 µM, active compounds read low
Source text: Inflammasomes are a set of intracellular multi-protein complexes that enable autocatalytic activation of inflammatory caspases and drive the innate immune response to counter harmful agents. […] A qHTS assay, based on AlphaLISA technology, was developed to screen the Molecular Libraries Small Molecule Repository (MLSMR) to look for novel inflammasome inhibitors. The assay detects IL-1B using AlphaLISA anti-IL-1B acceptor and donor beads. A decreased emission signal, indicating reduced IL-1B secretion, is the desired outcome for this assay. NIH Chemical Genomics Center [NCGC] NIH Molecular Libraries Probe Centers Network [MLPCN] MLPCN Grant: MH095513 Assay Provider: Shyam Biswal Ph.D., Johns Hopkins University Immunity. 2012 Jul 27;37(1):85-95. PMID: 22819042 [2] Curr Pharm Des. 2012;18(16):2320-8. PMID: 22390695
Three microliters containing 3000 THP-1 cells were dispensed into the wells of solid, white, tissue culture treated Greiner 1,536-well plates. Library compounds and positive control, Glyburide, were pin-transferred (23 nL) by a Kalypsys pin-tool equipped with a 1,536-pin array, resulting in final compound concentration ranges of 2.5 nM to 57.5 uM. After 1 hr of cell culture incubation (37 °C, 5% CO2), 1 microL of 1 microg/mL lipopolysaccharide (250 ng/mL, final) and 5 mM ATP (1.25 mM, final) were added to stimulate the cells. After 16 hr of cell culture incubation with the compounds, 1.5 uL of anti-IL-1B acceptor beads (6 ug/mL, final) and biotinylated antibody (0.6 nM, final) were added to the plate, followed by a 1 hr incubation at ambient temperature. To detect the secreted IL-1B, 1.5 uL of AlphaLISA SA-Donor beads (24 ug/mL, final) were added, followed by 30 min of incubation in the dark at ambient temperature. The AlphaLISA signal was read by a PerkinElmer EnVision plate reader with an ultrasensitive luminescence detector and 1536 Plate HTS AlphaScreen aperture (excitation of 680nm and emission of 615nm).
`CCOc1ccc(C2SCC(=O)Nc3c2c(C)nn3C2CCOC(C)(C)C2)cc1` (stereo not given) showed an activity change of 13.7%. For `CCOC(=O)CC(SP1(=S)OCC2(CCCCO2)C(C2CCCCO2)O1)C(=O)OCC` (stereo not given), the activity change was 17.2%. In the case of `Nc1ccc(Cc2ccc(N)c(Cl)c2)cc1Cl`, the activity change is reported as -24.6%. For `CC1(C)Cc2c(C#N)c(N3CCNCC3)nc(-c3ccco3)c2CS1`, the activity change was -50.4% (active). In the case of `CCC(C)(O)C(=O)OC1C(=O)OC2CC3C(C)=CC(=O)C(O)C3(C)C3C4(O)OCC23C1C(C)C4O` (stereo not given), the activity change is reported as -100% (active). Work on `CC1([N+](=O)[O-])COP(=O)(Nc2ccc(F)cc2)OC1` (stereo not given) yielded an activity change of 15.6%. Work on `CCC1(CC(C)c2ccccc2)C(=O)NC(=O)NC1=O` (stereo not given) yielded an activity change of -0.699%. In the case of `O=C(O)C1CSC(c2cccnc2)N1` (stereo not given), the activity change is reported as 0%. For `CC12CCC(O)CC1CCC1C2CCC2(C)C(C(=O)CC(O)C(F)(F)F)CCC12` (stereo not given), the activity change was 15.6%. `OC1/C(=C/c2ccc(C(F)(F)F)cc2)N2CCC1CC2` (stereo not given) showed an activity change of 22.5%. With `O=c1c2ccccc2nc(/C=C/c2ccc(F)cc2)n1-c1ccccc1O` the activity change was -94.1% (active). For `CN(C)CC1Oc2ccccc2OC1(O)c1ccccc1` (stereo not given), the activity change was -101% (active). `C[C@]12CCC3C(CC[C@H]4C[C@@H](O)CC[C@]34C)C1C[C@@H](O)[C@H]2O` (stereo not given in full) showed an activity change of 24.7%. In the case of `CCOP(=S)(OCC)SCOC(=O)NCC(=O)OC`, the activity change is reported as 0.573%. For `C[N+]12CN3CN(CN(C3)C1)C2`, the activity change was 1.54%. Work on `O=C(COC(=O)c1ccccc1)Nc1ccc(Cl)cc1C(=O)c1ccccc1` yielded an activity change of 15.9%. `O=C1/C(=C\c2ccc3c(c2)OCO3)N2CCC1CC2` gave an activity change of -14.8%. In the case of `Cc1ccc(C(C)C)c(OCC(=O)N2CCN(CC(=O)N3CCOCC3)CC2)c1`, the activity change is reported as -9.54%. With `CC(=O)OC1C2(CC3N4C(=O)C5(CO)SSC4(CC31O)C(=O)N5C)OC(C)C(C)(C)C2=O` (stereo not given) the activity change was -104% (active). In the case of `Cc1ccnc(-n2c(C)cc(/C=C3\C(=O)NC(=S)N(C)C3=O)c2C)c1`, the activity change is reported as -79.4% (active). For `CC1CCC(N(C)C2CCN(C)CC2)CC1` (stereo not given), the activity change was 0%. For `COc1cc(-n2c(=S)[nH]c3ccc(C)cc3c2=O)c(Cl)cc1Cl`, the activity change was 71.7%. Work on `COc1cccc(N2C(=O)NC(=O)/C(=C\c3ccc([N+](=O)[O-])s3)C2=O)c1` yielded an activity change of -0.584%. In the case of `CC1CC=CCC12C(=O)NC(=S)NC2=O` (stereo not given), the activity change is reported as 5.3%. `O=c1[nH]c(=S)n(C2CC2)c(O)c1/C=N/N1CCOCC1` gave an activity change of 33.5%. In the case of `CNC(=O)N(C)c1nnc(C(C)(C)C)s1`, the activity change is reported as 17.7%. With `CC(=CCOc1ccc2ccc(=O)oc2c1)C1=CC(=O)C(C)(C)O1` the activity change was -91.3% (active). `CC1=C(C(=O)Nc2ccccc2)SCCO1` gave an activity change of 19.6%. With `C[C@H]1CN([C@@H](C)CO)C(=O)CCCn2nncc2CO[C@H]1CN(C)C(=O)Oc1ccccc1` the activity change was 16.8%. `Cc1cc(C=C2C(=O)NC(=O)NC2=O)c(C)n1-c1ccncc1` showed an activity change of -12.3%. In the case of `CSCCC(c1nnnn1C(C)(C)C)N1CCC(n2c(=O)[nH]c3ccccc32)CC1` (stereo not given), the activity change is reported as -2.99%. Work on `CN(C)c1ccc(/C=C2\CC3C4CC=C5CC(O)CCC5(C)C4CCC3(C)C2=O)cc1` (stereo not given) yielded an activity change of 0.523%. For `CC(Cc1ccccc1)NCCC(c1ccccc1)c1ccccc1` (stereo not given), the activity change was -64.4% (active). `O=C(c1cc(-c2ccncc2)nc2ccccc12)N1CCC2(CC1)OCCO2` gave an activity change of 0%. With `CCNc1nc2[nH]c(=O)c3c(c2s1)OC(N)=C(C#N)C3c1cccs1` (stereo not given) the activity change was -64% (active). Compound `COc1ccccc1NC(=O)N1C[C@@H]2C[C@@H](C1)c1cccc(=O)n1C2` has an activity change of 1.98%. With `COC1C(O)C(C)OC(OC2CCC3(C=O)C(CCC4C3CCC3(C)C(C5=CC(=O)OC5)CCC43O)C2)C1O` (stereo not given) the activity change was -68% (active). With `NCCc1ccc(S(=O)(=O)F)cc1` the activity change was 13%. `CCOC(=O)C1(c2ccccc2)CCN(CC(O)c2ccc(NC(C)=O)cc2)CC1` (stereo not given) showed an activity change of -10.2%. `CCOC(=O)CNC(=O)N1Cc2cc(N3CCCCC3)ccc2-n2nncc2C1` showed an activity change of -5.99%. `COC(=O)COc1cc(C)cc2oc(=O)c3c(c12)CCCC3` gave an activity change of 22.7%. For `COC(=O)C1=C(c2ccc(F)cc2OCc2ccccc2)C[C@@H]2CC[C@H]1N2C(=O)NCc1ccc(C(C)(C)C)cc1`, the activity change was -29.4%. `C[C@]12CCC3C(CC[C@H]4[C@H](O)[C@H](O)CC[C@]34C)C1CC[C@@H]2O` (stereo not given in full) showed an activity change of 38.5%. For `CC1=CC(=Cc2sc3ccccc3[n+]2C)C=C(C)O1`, the activity change was -51.7% (active). Compound `Cn1c(C(=O)N2CCC(C(=O)N3CCC4(CC3)OCCO4)CC2)cc2sccc21` has an activity change of -11.3%. `O=C(NC1CCCCC1)N1Cc2cc(N3CCCCC3)ccc2-n2nncc2C1` gave an activity change of -7.47%. In the case of `c1cncc(CNC2=NCCC2)c1`, the activity change is reported as 34.2%. `CC(CC(C#N)(c1ccccc1)c1ccccc1)N1CCCCC1` (stereo not given) showed an activity change of -2.29%. Compound `Cc1ccc(OC(=O)N(C)C[C@@H]2OCc3cnnn3CCCC(=O)N([C@H](C)CO)C[C@@H]2C)cc1` has an activity change of 37.1%. For `O=C(CCN1CCCCC1)NCC(=O)Nc1ccc(Br)cc1C(=O)c1ccccc1`, the activity change was -10.3%. `C[N+]1(C)CCOC(O)(c2ccc(-c3ccc(C4(O)C[N+](C)(C)CCO4)cc3)cc2)C1` (stereo not given) gave an activity change of 7.41%. Work on `CC(Cc1ccccc1)NC=O` (stereo not given) yielded an activity change of 16%. In the case of `CN1CCN(/N=C/c2c[nH]c3ccccc23)CC1`, the activity change is reported as 7.92%. `Clc1cccc(Cl)c1Cl` gave an activity change of -12.8%. Compound `C[C@]12CC[C@H](O)C[C@H]1CC[C@@H]1C2CC[C@]2(C)[C@@H](C3=CC(=O)OC3)[C@@H](O)C[C@]12O` (stereo not given in full) has an activity change of -21.6%. Compound `COc1ccc2c(c1)NP(=S)(c1ccccc1)N2` (stereo not given) has an activity change of -12.5%. Work on `CC1C2Cn3c(nc4ccccc43)C1N(C)O2` (stereo not given) yielded an activity change of 32.4%. Work on `COc1cc(C(=O)N2Cc3ccc(Br)cc3-n3nncc3C2)cc(OC)c1OC` yielded an activity change of -13.4%. With `COc1ccc(NC(=O)N2Cc3ccccc3-n3nncc3C2)cc1` the activity change was -5.29%. Work on `COc1cccc(C(c2nnnn2-c2ccc3c(c2)OCCO3)N2CCC3(CC2)C(=O)NCN3c2ccccc2)c1OC` (stereo not given) yielded an activity change of -6.07%. In the case of `CC(=O)NCC1=C(c2ccc3ccccc3c2)C[C@@H]2CC[C@H]1N2Cc1ccco1`, the activity change is reported as -3.75%. Compound `C[C@@]1([C@@H](NP(=O)(c2ccccc2)c2ccccc2)c2ccccc2)C[C@H]1CCO` has an activity change of -4.2%. `Cc1cc(C)c2c(c1)NP(=S)(c1ccccc1)N2` (stereo not given) gave an activity change of -11.4%. In the case of `CCOC(=O)[C@]12Cc3cc(OC)ccc3[C@H]1N(C(C)C)C(=O)c1ccccc12`, the activity change is reported as -125% (active). In the case of `COc1ccc(CNCCc2c[nH]c3ccccc23)cc1OC`, the activity change is reported as -24.9%. `O=C1NC(=O)N(c2ccccc2)C(=O)/C1=C/c1ccc([N+](=O)[O-])s1` showed an activity change of -11.6%. Compound `COc1ccc(CNCCc2ccc3c(c2)OCO3)c(OC)c1OC` has an activity change of -11.8%. For `CN1CCC(OC(=O)c2cccc(F)c2)CC1`, the activity change was -22%. Work on `C[C@]12CCCCC1=CC(=O)C1C2CC[C@@]2(C)C1C[C@@H](F)[C@@H]2O` (stereo not given in full) yielded an activity change of 0.0265%. `O=C(C1CC(=O)N(C2CCCC2)C1)N1CCC2(CC1)OCCO2` (stereo not given) showed an activity change of 13.5%. Work on `c1ccc(C(CN2CCCCC2)c2ccccc2)cc1` yielded an activity change of -8.96%. `CC(=O)NC(=O)NC(C)Cc1ccccc1` (stereo not given) gave an activity change of 11.5%. Compound `COC(=O)C[C@H]1CC[C@H]2NC[C@@H](O)COC[C@@H]2O1` has an activity change of 0%. In the case of `Cc1nc2ccccc2c(=O)n1-c1ccc(Cl)cc1Cl`, the activity change is reported as -2.71%. `COCc1cc(OC(=O)N(C)C)nc(-c2ccc(C)c(Cl)c2)n1` gave an activity change of -2.68%.

From PubChem BioAssay AID743279 (National Center for Advancing Translational Sciences (NCATS), 2014)
% is set by controls: 0 for no effect and ±100 for the full control effect.
